Measured values from the supplement of paper PMC6853941.
Values without a mark were called inactive.

test system: MCF10A; assay: perturbation Mahalanobis distance of morphological profile vs DMSO controls (Mahalanobis distance (SD units)); higher = stronger morphological change, active = 7 or more; conditions: screen batch: Batch1_Mahalanobis_Distance; 72 h
Method: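 MCF10A cells were seeded onto drugs dispensed acoustically into 384-well plates, using one dose per drug chosen from its human peak plasma concentration, and incubated for 72 h at 37 °C. Cells were stained for DNA, tubulin and mitochondria and imaged; 78 CellProfiler features were extracted, plate-normalised and compared with DMSO wells.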

SMILES | perturbation Mahalanobis distance
COc1cc(C)c(/C=C/C(C)=C/C=C/C(C)=C/C(=O)O)c(C)c1C [Acitretin] (7.7 µM) | 6.19
CC(C)N=C(N)/N=C(\N)Nc1ccc(Cl)cc1 [Proguanil] (3 µM) | 2.24
C[C@H]1O[C@@H](O[C@H]2[C@@H](O)C[C@H](O[C@H]3[C@@H](O)C[C@H](O[C@H]4CC[C@@]5(C)[C@H](CC[C@@H]6[C@@H]5CC[C@]5(C)[C@@H](C7=CC(=O)OC7)CC[C@]65O)C4)O[C@@H]3C)O[C@@H]2C)C[C@H](O)[C@@H]1O [Digitoxin] (0.16 µM) | 12.1 (active)
CCC(C)n1ncn(-c2ccc(N3CCN(c4ccc(OC[C@H]5CO[C@](Cn6cncn6)(c6ccc(Cl)cc6Cl)O5)cc4)CC3)cc2)c1=O (stereo partly drawn) [Itraconazole] (14.2 µM) | 2.19
CCN(CC)C(=S)S [Sodium Diethyldithiocarbamate Trihydrate] (10 µM) | 3.67
CC/C(=C(\c1ccc(O)cc1)c1ccc(OCCNC)cc1)c1ccccc1 [Endoxifen] (6.75 µM) | 2.6
N[C@@H](CC(=O)N1CCn2c(nnc2C(F)(F)F)C1)Cc1cc(F)c(F)cc1F [Sitagliptin] (4.8 µM) | 2.76
CO[C@H]1O[C@@H]2O[C@@]3(C)CC[C@H]4[C@H](C)CC[C@@H]([C@H]1C)[C@@]24OO3 [Artemether] (3.9 µM) | 1.96
O=c1ncnc2[nH][nH]cc1-2 [Allopurinol] (139.6 µM) | 2.93
O=C1CCc2ccc(OCCCCN3CCN(c4cccc(Cl)c4Cl)CC3)cc2N1 [Aripiprazole] (3.3 µM) | 2.24
CO[C@@H]1[C@@H](OC(N)=O)[C@@H](O)[C@H](Oc2ccc3c(=O)c(NC(=O)c4ccc(O)c(CC=C(C)C)c4)c(O)oc3c2C)OC1(C)C [Novobiocin] (90.8 µM) | 5.81
OCCN1C[C@H](O)[C@@H](O)[C@H](O)[C@H]1CO [Miglitol] (45.4 µM) | 1.78
C#C[C@]1(O)CC[C@H]2[C@@H]3CCc4cc(O)ccc4[C@H]3CC[C@@]21C [Ethinyl Estradiol] (23 µM) | 5.9
CN[C@H]1CC[C@@H](c2ccc(Cl)c(Cl)c2)c2ccccc21 [Sertraline] (3.3 µM) | 2.81
CCN(CCO)CCCC(C)Nc1ccnc2cc(Cl)ccc12 (stereo not drawn) [Hydroxychloroquine] (1.5 µM) | 3.38
COc1ccc(C[C@@H]2c3cc(OC)c(OC)cc3CC[N@+]2(C)CCC(=O)OCCCCCOC(=O)CC[N@@+]2(C)CCc3cc(OC)c(OC)cc3[C@H]2Cc2ccc(OC)c(OC)c2)cc1OC [Cisatracurium Besylate] (18.1 µM) | 5.34
O=C1CC2(CCCC2)C(O)C(=O)N1CCCCN1CCN(c2ncccn2)CC1 (stereo not drawn) [6-Hydroxybuspirone] (0.05 µM) | 3.46

SMILES | perturbation Mahalanobis distance
CN(C)c1nc(N(C)C)nc(N(C)C)n1 [Altretamine] (98.9 µM) | 2.75
C#CCN(C)Cc1ccccc1 [Pargyline] (1.9 µM) | 3.93
CCc1c2c(nc3ccc(OC(=O)N4CCC(N5CCCCC5)CC4)cc13)-c1cc3c(c(=O)n1C2)COC(=O)[C@]3(O)CC [Irinotecan] (16.8 µM) | 11.9 (active)
NS(=O)(=O)c1cc(Cl)c(Cl)c(S(N)(=O)=O)c1 [Dichlorphenamide] (214.8 µM) | 2.6
O=C(C1CCCCC1)N1CC(=O)N2CCc3ccccc3C2C1 (stereo not drawn) [Praziquantel] (3.2 µM) | 3.15
CC[C@]1(O)C[C@H]2CN(CCc3c([nH]c4ccccc34)[C@@](C(=O)OC)(c3cc4c(cc3OC)N(C)[C@H]3[C@@](O)(C(=O)OC)[C@H](OC(C)=O)[C@]5(CC)C=CCN6CC[C@]43[C@@H]65)C2)C1 [Vinblastine] (0.12 µM) | 11.4 (active)
Nc1nc(NC2CC2)c2ncn(C3C=C[C@H](CO)C3)c2n1 (stereo partly drawn) [Abacavir] (74.4 µM) | 3.81
CNCCCC12CCC(c3ccccc31)c1ccccc12 [Maprotiline] (10.8 µM) | 3.39
CCCCc1oc2ccc(NS(C)(=O)=O)cc2c1C(=O)c1ccc(OCCCN(CCCC)CCCC)cc1 [Dronedarone] (1.3 µM) | 3.58
CN1C(CCl)Nc2cc(Cl)c(S(N)(=O)=O)cc2S1(=O)=O (stereo not drawn) [Methyclothiazide] (0.5 µM) | 2.69
CC(=O)Nc1nnc(S(N)(=O)=O)s1 [Acetazolamide] (90 µM) | 3.52
Cc1nc(-c2ccc(OCC(C)C)c(C#N)c2)sc1C(=O)O [Febuxostat] (178 µM) | 2.73
CCN(CC)CCCC(C)Nc1ccnc2cc(Cl)ccc12 (stereo not drawn) [Chloroquine] (4.7 µM) | 2.4
NC(N)=NC(=O)c1nc(Cl)c(N)nc1N [Amiloride] (1.1 µM) | 5.52
Cc1cc(C)cc(OCC2CNC(=O)O2)c1 (stereo not drawn) [Metaxalone] (38.4 µM) | 3.33
CC(C)(Oc1ccc(Cl)cc1)C(=O)O [Clofibric Acid] (368 µM) | 3.07
